Screens as filed in PubChem.
Sampled rows, rich in hits. Any-hit rate of the full collection: about 19%.
IL-1B inflam inh: blocks inflammasome-driven IL-1 beta release. THP-1 LPS/ATP IL-1B secretion, AlphaLISA, 16 h; stronger effect = lower value. activity change, % at 57.5 µM. 360,000 tested, 4.7% active. AID 743279; in the data active = activity change below about -50%; inconclusive = mostly about -30% to -49%
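Secreted IL-1B measured by AlphaLISA bead assay after 16 h compound exposure of THP-1 cells; compounds (final up to 57.5 uM) added 1 h before LPS (250 ng/mL) and ATP (1.25 mM) stimulation; lower signal means less secretion.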
DT40 TDP1 CPT: growth inhibition of DT40 Tdp1-/-;hTDP1 cells with camptothecin (screen for TDP1 inhibitors); Potency, µM (top dose mostly 46.2 µM), most hits filed as inhibitors; 420,000 tested, 12% active; chicken DT40 Tdp1-/-;hTDP1 cells + 20 nM CPT, ATP luminescence, 48 h; note: nearly all actives have a fitted effect of over 55% in size
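Chicken DT40 Tdp1-/- cells complemented with human TDP1, 400 cells/well, exposed to compounds plus 20 nM camptothecin for at least 48 h at 37 C; viability read as ATP content by CellTiter-Glo luminescence.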
HT1080 IDH1KD tx: kills HT-1080 cells with IDH1 knockdown. HT-1080 IDH1 knockdown viability, ATP luminescence, 48 h. Potency, µM (highest dose often 46.1 µM), most hits filed as cytotoxic. 360,000 tested, 2% active. AID 686971
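Knockdown cells (IDH1KD HT-1080) received compounds 2 h after plating at 750 cells/well and were kept 48 h at 37 °C in 5% FBS RPMI. A CellTiter-Glo luminescence read gave % activity for curve fitting.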
TDP1 cell noCPT: qHTS for Inhibitors of human tyrosyl-DNA phosphodiesterase 1 (TDP1): qHTS in cells in absence of CPT | 420,000 tested, 15% active | DT40 Tdp1-/- hTDP1 cells, no CPT, ATP luminescence, 48 h | Potency, µM (top dose mostly 46.2 µM), most hits filed as inhibitors; note: nearly all actives have a fitted effect of over 55% in size
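Readout: luminescence from CellTiter-Glo after 30 min in the dark at RT. Cells: DT40 Tdp1-/- with stable hTDP1, 400/well. Exposure: compounds alone, ≥48 hr, 37 °C.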
HT1080-NT tox: kills 2HG-producing HT-1080-NT fibrosarcoma cells. Potency, µM (series often up to 46.1 µM), usual class: cytotoxic. AID 686970. HT-1080-NT fibrosarcoma viability, CellTiter-Glo ATP luminescence, 48 h. 360,000 tested, 1.6% active;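 note: NT is the 2HG producing partner of a matched IDH1 knockdown line; nearly all actives have a fitted effect of over 55% in size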
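Compounds were tested in concentration-response format on HT-1080-NT cells for 48 hours at 37 degrees C. Cell viability came from CellTiter-Glo luminescence; curves were classified by r2, response magnitude and activity.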
Each line names hits and unclear results; the compound was inactive in the other large screens. Unless noted, calls come from the whole dose curve; as a rule, active = well fitted curve in the direction sought with a large enough effect; inconclusive = small, poorly fitted or top-dose-only effect, or another doubt; inactive = no such curve, though single readings can be large; an effect the other way counts as inactive or inconclusive.

C=CCNC(=O)c1c(N)n(-c2cccc(S(N)(=O)=O)c2)c2nc3ccccc3nc12	IL-1B inflam inh -59, DT40 TDP1 CPT 15µM, HT1080 IDH1KD tx inconclusive, TDP1 cell noCPT 12µM, HT1080-NT tox inconclusive
O=C(c1c[nH]c(C(=O)C(Cl)(Cl)Cl)c1)c1ccccc1F	DT40 TDP1 CPT inconclusive, TDP1 cell noCPT inconclusive
COc1cccc(C(=O)N2CCN(Cc3cc(Br)ccc3OC)CC2)c1	IL-1B inflam inh -51, DT40 TDP1 CPT inconclusive, TDP1 cell noCPT inconclusive
CCCn1cc(S(=O)(=O)c2ccc(C)cc2)c(=O)c2cc(OC)ccc21	none
Cc1nc2ccccc2c(=O)n1-c1ccc(NC(=O)C(F)(F)F)cc1	none (no result: IL-1B inflam inh, HT1080 IDH1KD tx, HT1080-NT tox)
CC1(C)CC(=O)C=C(Nc2cccc(O)c2)C1	none
Cc1noc(C)c1COc1cccc(C(=O)Nc2ccc(Br)cc2F)c1	DT40 TDP1 CPT 8.2µM, HT1080 IDH1KD tx inconclusive, TDP1 cell noCPT 6.5µM, HT1080-NT tox inconclusive
COC(=O)c1scc(-c2ccc(C)cc2)c1S(=O)(=O)Nc1ccc(NC(C)=O)cc1	DT40 TDP1 CPT 18.4µM, TDP1 cell noCPT inconclusive (no result: IL-1B inflam inh, HT1080 IDH1KD tx, HT1080-NT tox)
COc1ccc(Cl)cc1NC(=O)CCCn1c(C)c2cnn(-c3ccccc3)c(=O)c2c1C	DT40 TDP1 CPT 23µM, TDP1 cell noCPT inconclusive (no result: IL-1B inflam inh, HT1080 IDH1KD tx, HT1080-NT tox)
CS(=O)(=O)c1ccc2sc(NC(=O)c3cc4ccccc4o3)nc2c1	DT40 TDP1 CPT inconclusive, TDP1 cell noCPT 23µM
CCCN1CCN(CCCNC(=O)Cn2nc(C)n3c(cc4cc(F)ccc43)c2=O)CC1	none
COC(=O)c1ccc(C(=O)OC)c(NC(=O)CSCc2ccccc2Br)c1	DT40 TDP1 CPT inconclusive, TDP1 cell noCPT inconclusive
CC(C)CC1NC(=S)N(C2CCCCC2)C1=O (stereo not given)	DT40 TDP1 CPT 8.2µM, TDP1 cell noCPT 14.6µM
O=[N+]([O-])c1ccc(Sc2nnnn2-c2ccccc2)c(Cl)c1	DT40 TDP1 CPT inconclusive, HT1080 IDH1KD tx 10µM, TDP1 cell noCPT 21µM, HT1080-NT tox 8.9µM
Cc1ccc(-n2c(N)c(C(=O)Nc3ccccc3F)sc2=S)cc1C	IL-1B inflam inh -54.4, DT40 TDP1 CPT inconclusive
Cc1ccc(NC(=O)COc2coc(CN3CCc4ccccc43)cc2=O)c(C)c1	DT40 TDP1 CPT inconclusive, TDP1 cell noCPT 15µM
Cc1ccc(C2C(C#N)=C(N)N(c3ncn[nH]3)C3=C2C(=O)CC(C)(C)C3)cc1 (stereo not given)	none
C=C[C@]1(C)C[C@@H](OC(=O)CSCCN(CC)CC)[C@]2(C)C(C)CC[C@]3(CCC(=O)[C@H]32)[C@@H](C)[C@@H]1O (stereo not given in full)	DT40 TDP1 CPT 8.2µM, TDP1 cell noCPT 8.2µM
CCC(=O)NC(=S)Nc1ccc(-c2nc3ccccc3s2)cc1	HT1080-NT tox inconclusive
CCN(Cc1ccc2c(c1)OCO2)C(=O)/C=C/c1cccc(Br)c1	TDP1 cell noCPT inconclusive
N#Cc1ccc(C23CC4(C2)[C@H](CN(CC2CCCCC2)[C@@H]4c2ccccc2)C3c2ccccc2)cc1 (stereo not given in full)	DT40 TDP1 CPT inconclusive, TDP1 cell noCPT 16µM
COc1ccc(-c2cc(-c3ccccc3)nc(SC(C)C(=O)O)c2C#N)cc1 (stereo not given)	DT40 TDP1 CPT inconclusive, HT1080 IDH1KD tx inconclusive, TDP1 cell noCPT 26µM
Cc1[nH]c2ccc(CNS(=O)(=O)c3ccc(S(=O)(=O)N4CCOCC4)cc3)cc2c1C	none
NS(=O)(=O)c1ccc(CCNC(=O)c2ccc(NC3=NC4CS(=O)(=O)CC4S3)cc2)cc1 (stereo not given)	none
C[C@@H](C(=O)NCc1ccccc1)[C@@H]1C[C@@]1(C)[C@@H](NC(=O)OCc1ccccc1)c1ccccc1	IL-1B inflam inh -57, DT40 TDP1 CPT 16µM, TDP1 cell noCPT inconclusive
COCCCNC(=O)c1c(N)n(-c2ccccc2)c2nc3ccccc3nc12	IL-1B inflam inh inconclusive, DT40 TDP1 CPT inconclusive, TDP1 cell noCPT 18µM
CCN(CC)CCNC(=O)c1cc(Sc2nnc(C)s2)nc2ccccc12	none
O=C(Nc1ccc(N2CCN(C(=O)c3ccc(Cl)cc3)CC2)cc1)c1ccc2c(c1)OCCO2	IL-1B inflam inh -61, DT40 TDP1 CPT 13µM, TDP1 cell noCPT 23µM, HT1080-NT tox inconclusive
C/C(Cn1cnc([N+](=O)[O-])n1)=N/NC(=O)COc1c(Cl)cc(Cl)cc1Cl	none
CCC(C)Oc1nc(C)cc(C)c1S(=O)(=O)c1ccccc1C (stereo not given)	DT40 TDP1 CPT inconclusive, TDP1 cell noCPT 16µM
COC(=O)c1c(C)n(-c2ccc(C)cc2)c2ccc(O)cc12	DT40 TDP1 CPT 35µM, HT1080 IDH1KD tx 20µM, TDP1 cell noCPT 18µM, HT1080-NT tox 13µM
c1ccc(CSC2=NCCCN2)cc1	IL-1B inflam inh inconclusive
C/C(=N\NC(=O)C1=NNC(=O)C1C)c1cccs1 (stereo not given)	HT1080 IDH1KD tx inconclusive, TDP1 cell noCPT inconclusive, HT1080-NT tox inconclusive
